{"source": "paper PMC5540273", "about": "(PLoS ONE, 2017);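 also: KINOMEscan kinase panel screen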", "conditions_in_all_cases": "concentration: 1 μM, replicates: in singlicate; n = 1", "key": {"WNK1": {"test_system": "WNK1"}, "WNK2": {"test_system": "WNK2"}, "WNK3": {"test_system": "WNK3"}, "WNK4": {"test_system": "WNK4"}, "YANK1": {"test_system": "T1, YANK1", "T1 construct": "gene STK32A"}, "YANK2": {"test_system": "T2, YANK2", "T2 construct": "gene STK32B"}, "YANK3": {"test_system": "T3, YANK3", "T3 construct": "gene STK32C"}, "YES": {"test_system": "T4, YES", "T4 construct": "gene YES1"}, "YSK1": {"test_system": "T5, YSK1", "T5 construct": "gene STK25"}, "YSK4": {"test_system": "T6, YSK4", "T6 construct": "gene MAP3K19"}}, "data": [{"smiles": "Cc1ccccc1CC(=O)N1CCc2cc(-c3cn(C)c4ncnc(N)c34)ccc21", "note": "[GSK2603346]", "values": [{"measurement": "%Inh", "setting": "WNK1", "result": 18, "unit": "%"}, {"measurement": "%Inh", "setting": "WNK2", "result": 25, "unit": "%"}, {"measurement": "%Inh", "setting": "WNK3", "result": 50, "unit": "%"}, {"measurement": "%Inh", "setting": "WNK4", "result": 8, "unit": "%"}, {"measurement": "%Inh", "setting": "YANK1", "result": 7, "unit": "%"}, {"measurement": "%Inh", "setting": "YANK2", "result": 0, "unit": "%"}, {"measurement": "%Inh", "setting": "YANK3", "result": 22, "unit": "%"}, {"measurement": "%Inh", "setting": "YES", "result": 18, "unit": "%"}, {"measurement": "%Inh", "setting": "YSK1", "result": 54, "unit": "%"}, {"measurement": "%Inh", "setting": "YSK4", "result": 84, "unit": "%"}]}, {"smiles": "COc1cccc2c(-c3ccncc3)c(-c3ccc(F)cc3)nn12", "note": "[GW468513]", "values": [{"measurement": "%Inh", "setting": "WNK1", "result": 0, "unit": "%"}, {"measurement": "%Inh", "setting": "WNK2", "result": 0, "unit": "%"}, {"measurement": "%Inh", "setting": "WNK3", "result": 31, "unit": "%"}, {"measurement": "%Inh", "setting": "WNK4", "result": 24, "unit": "%"}, {"measurement": "%Inh", "setting": "YANK1", "result": 65, "unit": "%"}, {"measurement": "%Inh", "setting": "YANK2", "result": 72, "unit": "%"}, {"measurement": "%Inh", "setting": "YANK3", "result": 72, "unit": "%"}, {"measurement": "%Inh", "setting": "YES", "result": 15, "unit": "%"}, {"measurement": "%Inh", "setting": "YSK1", "result": 4, "unit": "%"}, {"measurement": "%Inh", "setting": "YSK4", "result": 6, "unit": "%"}]}, {"smiles": "Nc1cccc(-c2ccc3c(N)n[nH]c3c2)c1", "note": "[GSK2193613]", "values": [{"measurement": "%Inh", "setting": "WNK1", "result": 6, "unit": "%"}, {"measurement": "%Inh", "setting": "WNK2", "result": 0, "unit": "%"}, {"measurement": "%Inh", "setting": "WNK3", "result": 7, "unit": "%"}, {"measurement": "%Inh", "setting": "WNK4", "result": 0, "unit": "%"}, {"measurement": "%Inh", "setting": "YANK1", "result": 9, "unit": "%"}, {"measurement": "%Inh", "setting": "YANK2", "result": 0, "unit": "%"}, {"measurement": "%Inh", "setting": "YANK3", "result": 25, "unit": "%"}, {"measurement": "%Inh", "setting": "YES", "result": 0, "unit": "%"}, {"measurement": "%Inh", "setting": "YSK1", "result": 22, "unit": "%"}, {"measurement": "%Inh", "setting": "YSK4", "result": 96.4, "unit": "%"}]}, {"smiles": "Cc1cc(-c2ccnc(Nc3cccc(C#N)c3)n2)cc(C)c1O", "note": "[GSK1440913]", "values": [{"measurement": "%Inh", "setting": "WNK1", "result": 7, "unit": "%"}, {"measurement": "%Inh", "setting": "WNK2", "result": 0, "unit": "%"}, {"measurement": "%Inh", "setting": "WNK3", "result": 4, "unit": "%"}, {"measurement": "%Inh", "setting": "WNK4", "result": 26, "unit": "%"}, {"measurement": "%Inh", "setting": "YANK1", "result": 7, "unit": "%"}, {"measurement": "%Inh", "setting": "YANK2", "result": 0, "unit": "%"}, {"measurement": "%Inh", "setting": "YANK3", "result": 13, "unit": "%"}, {"measurement": "%Inh", "setting": "YES", "result": 19, "unit": "%"}, {"measurement": "%Inh", "setting": "YSK1", "result": 4, "unit": "%"}, {"measurement": "%Inh", "setting": "YSK4", "result": 97, "unit": "%"}]}, {"smiles": "O=C(O)C(F)(F)F.O=c1[nH]ccc2nc(N[C@@H]3CCNC3)nc(Nc3ccc4c(c3)S(=O)(=O)CC4)c12", "note": "[GSK2181306]", "values": [{"measurement": "%Inh", "setting": "WNK1", "result": 0, "unit": "%"}, {"measurement": "%Inh", "setting": "WNK2", "result": 29, "unit": "%"}, {"measurement": "%Inh", "setting": "WNK3", "result": 0, "unit": "%"}, {"measurement": "%Inh", "setting": "WNK4", "result": 0, "unit": "%"}, {"measurement": "%Inh", "setting": "YANK1", "result": 70, "unit": "%"}, {"measurement": "%Inh", "setting": "YANK2", "result": 0, "unit": "%"}, {"measurement": "%Inh", "setting": "YANK3", "result": 8, "unit": "%"}, {"measurement": "%Inh", "setting": "YES", "result": 20, "unit": "%"}, {"measurement": "%Inh", "setting": "YSK1", "result": 97.4, "unit": "%"}, {"measurement": "%Inh", "setting": "YSK4", "result": 99.7, "unit": "%"}]}, {"smiles": "CCn1cnc2c(NCc3ccccc3)ncnc21", "note": "[SKF-96418]", "values": [{"measurement": "%Inh", "setting": "WNK1", "result": 12, "unit": "%"}, {"measurement": "%Inh", "setting": "WNK2", "result": 0, "unit": "%"}, {"measurement": "%Inh", "setting": "WNK3", "result": 43, "unit": "%"}, {"measurement": "%Inh", "setting": "WNK4", "result": 16, "unit": "%"}, {"measurement": "%Inh", "setting": "YANK1", "result": 0, "unit": "%"}, {"measurement": "%Inh", "setting": "YANK2", "result": 19, "unit": "%"}, {"measurement": "%Inh", "setting": "YANK3", "result": 0, "unit": "%"}, {"measurement": "%Inh", "setting": "YES", "result": 0, "unit": "%"}, {"measurement": "%Inh", "setting": "YSK1", "result": 0, "unit": "%"}, {"measurement": "%Inh", "setting": "YSK4", "result": 10, "unit": "%"}]}, {"smiles": "Fc1cc(Cl)ccc1Nc1ccnc2cc(-c3ccc(CN4CCSCC4)o3)ccc12", "note": "[GW560106]", "values": [{"measurement": "%Inh", "setting": "WNK1", "result": 1, "unit": "%"}, {"measurement": "%Inh", "setting": "WNK2", "result": 0, "unit": "%"}, {"measurement": "%Inh", "setting": "WNK3", "result": 35, "unit": "%"}, {"measurement": "%Inh", "setting": "WNK4", "result": 14, "unit": "%"}, {"measurement": "%Inh", "setting": "YANK1", "result": 7, "unit": "%"}, {"measurement": "%Inh", "setting": "YANK2", "result": 24, "unit": "%"}, {"measurement": "%Inh", "setting": "YANK3", "result": 1, "unit": "%"}, {"measurement": "%Inh", "setting": "YES", "result": 79, "unit": "%"}, {"measurement": "%Inh", "setting": "YSK1", "result": 19, "unit": "%"}, {"measurement": "%Inh", "setting": "YSK4", "result": 66, "unit": "%"}]}, {"smiles": "CC(=O)Nc1cn2nc(Oc3cccc(NC(=O)c4cccc(C(F)(F)F)c4)c3)ccc2n1", "values": [{"measurement": "%Inh", "setting": "WNK1", "result": 0, "unit": "%"}, {"measurement": "%Inh", "setting": "WNK2", "result": 0, "unit": "%"}, {"measurement": "%Inh", "setting": "WNK3", "result": 0, "unit": "%"}, {"measurement": "%Inh", "setting": "WNK4", "result": 0, "unit": "%"}, {"measurement": "%Inh", "setting": "YANK1", "result": 0, "unit": "%"}, {"measurement": "%Inh", "setting": "YANK2", "result": 0, "unit": "%"}, {"measurement": "%Inh", "setting": "YANK3", "result": 0, "unit": "%"}, {"measurement": "%Inh", "setting": "YES", "result": 96.2, "unit": "%"}, {"measurement": "%Inh", "setting": "YSK1", "result": 0, "unit": "%"}, {"measurement": "%Inh", "setting": "YSK4", "result": 99.9, "unit": "%"}]}, {"smiles": "Cc1nn2c(=O)cc(N3CCO[C@H](C)C3)nc2n1Cc1cccc(Cl)c1Cl", "note": "[GSK2373693]", "values": [{"measurement": "%Inh", "setting": "WNK1", "result": 4, "unit": "%"}, {"measurement": "%Inh", "setting": "WNK2", "result": 18, "unit": "%"}, {"measurement": "%Inh", "setting": "WNK3", "result": 5, "unit": "%"}, {"measurement": "%Inh", "setting": "WNK4", "result": 0, "unit": "%"}, {"measurement": "%Inh", "setting": "YANK1", "result": 2, "unit": "%"}, {"measurement": "%Inh", "setting": "YANK2", "result": 0, "unit": "%"}, {"measurement": "%Inh", "setting": "YANK3", "result": 14, "unit": "%"}, {"measurement": "%Inh", "setting": "YES", "result": 14, "unit": "%"}, {"measurement": "%Inh", "setting": "YSK1", "result": 0, "unit": "%"}, {"measurement": "%Inh", "setting": "YSK4", "result": 56, "unit": "%"}]}]}
